SMN2 splice enh: qHTS Assay for Enhancers of SMN2 Splice Variant Expression; HEK293 SMN2-luciferase splicing reporter, luminescence, 30-36 h; Potency, µM (series often up to 46.1 µM), for inactives: at the top dose activity change, positive = activation, hits mostly activators; 2.8% of 210,000 active; also: % of control where 0% means no effect; nearly all actives have a fitted effect of over 55% in size
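HEK293 cells carry an SMN2 […]–luciferase reporter in which exon 7 inclusion puts luciferase in frame. Cells were plated 10-12 h before compound addition, then incubated 30-36 h at 37C. ONE-Glo luminescence was read; sodium butyrate at 4.5 mM final served as control.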
NPC1 prom act: qHTS Assay for NPC1 Promoter Activators; Huh7 NPC1 promoter luciferase reporter, 24 h; AID 485313, 2010; Potency, µM (highest dose often 9.22 µM), for inactives: top-dose activation, usual class: activators; 2.4% of 320,000 active; also: % of control where 0% means no effect; nearly all actives have a fitted effect of over 60% in size
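Cells: Huh7 expressing luciferase under the NPC1 promoter, 1500/well. Seeded 2 h, compound added, incubated 24 h at 37 °C. Luciferase reagent, 10 min ambient, then luminescence.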
ELG1 genotoxic: qHTS screen for small molecules that induce genotoxicity in human embryonic kidney (HEK293T) cells expressing luciferase-tagged ELG1; HEK293T ELG1-luciferase reporter, luminescence, 16 h; Potency, µM (series often up to 46 µM), for the others: at the top dose activity change, positive = activation, hits mostly activators; 1.3% of 330,000 active; also: % of control where 0% means no effect; nearly all actives have a fitted effect of over 60% in size
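After overnight (16 hr) compound treatment at 37 °C, ELG1-luciferase HEK293T cells were lysed with ONE-Glo; luminescence quantified 30 min later at room temperature.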
Rab9 promoter act: qHTS Assay for Rab9 Promoter Activators | Huh7 Rab9 promoter-luciferase reporter, luminescence, 24 h | Potency, µM (highest dose often 9.22 µM), inactives show at the highest dose activation, negative = inhibition, actives largely listed as activators | 2.8% of 320,000 active | AID 485297, 2010; also: % of control where 0% means no effect; nearly all actives have a fitted effect of over 60% in size
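Huh7 cells stably carrying a Rab9 promoter-luciferase reporter, 1500 cells per well in OP-MEM I with 10% FBS, treated with compound 24 hours at 37C. Luciferase activity read by luminescence after 10 minutes with Amplite reagent.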
FLuc counter: qHTS profiling assay for firefly luciferase inhibitor/activator using purifed enzyme and Km concentrations of substrates (counterscreen for miR-21 project); Luciferin 4-monooxygenase (Photinus pyralis), P08659; purified FLuc, Km substrates, luminescence inhibition; Potency, µM (highest dose often 57.5 µM), for inactives: top-dose activity change, negative = inhibition, most hits filed as inhibitors; 6.9% of 360,000 active; AID 588342, 2011;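 also: plate controls were vehicle for no effect and reference inhibitor for full effect; nearly all actives have a fitted effect of over 55% in size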
Target sequence (P08659 whole entry, looked up): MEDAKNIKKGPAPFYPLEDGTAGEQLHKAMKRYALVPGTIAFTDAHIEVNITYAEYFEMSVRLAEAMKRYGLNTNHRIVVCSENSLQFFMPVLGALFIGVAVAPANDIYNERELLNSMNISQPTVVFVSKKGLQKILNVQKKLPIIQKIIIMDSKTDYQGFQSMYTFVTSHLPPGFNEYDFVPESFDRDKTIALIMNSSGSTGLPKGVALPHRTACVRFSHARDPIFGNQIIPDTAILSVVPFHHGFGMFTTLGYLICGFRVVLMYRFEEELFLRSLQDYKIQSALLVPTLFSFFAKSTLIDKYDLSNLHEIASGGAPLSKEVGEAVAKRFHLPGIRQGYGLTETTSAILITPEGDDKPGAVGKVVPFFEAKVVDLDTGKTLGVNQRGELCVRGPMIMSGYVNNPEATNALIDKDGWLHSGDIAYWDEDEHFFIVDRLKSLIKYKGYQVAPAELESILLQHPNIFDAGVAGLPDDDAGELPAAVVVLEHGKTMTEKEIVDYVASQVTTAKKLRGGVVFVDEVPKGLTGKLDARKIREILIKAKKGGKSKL
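Purified P. pyralis luciferase (10nM final) with 10uM D-luciferin and 10uM ATP (Km levels) in 50mM Tris acetate pH 7.5, 10mM Mg acetate, 0.01% Tween-20, 0.05% BSA; qHTS 6-point titration, ~60 µM downward; luminescence read.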
ELG1 repair inh: qHTS screen for small molecules that inhibit ELG1-dependent DNA repair in human embryonic kidney (HEK293T) cells expressing luciferase-tagged ELG1 | 2.3% of 330,000 active | AID 504467, 2011 | Potency, µM (doses to about 46.1 µM), for the others: top-dose activity change, negative = inhibition, hits mostly inhibitors | HEK293T ELG1-luciferase reporter, luminescence, 16 h; DNA damage induced by 5-fluorouridine; also: % is scaled to controls: 0 for no effect and ±100 for the full control effect; nearly all actives have a fitted effect of over 55% in size
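Quantitative HTS, concentration-response format. 2,000 cells/well co-treated with 5-fluorouridine and compound, 16 hr in 5% CO2 at 37 °C; ONE-Glo luminescence read after 30 min.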
ELG1 FLuc counter: qHTS screen for small molecules that inhibit ELG1-dependent DNA repair: Hit Confirmation in Cell-Based Luciferin Assay; 3% of 350 active; AID 624247, 2012; shares compounds with ELG1 repair inh; cell-free firefly luciferase luminescence counter-screen, ViewLux; Potency, µM (doses to about 46.1 µM), inactives show at the top dose activity change, negative = inhibition, most hits filed as inhibitors; also: % is scaled to controls: 0 for no effect and ±100 for the full control effect
ELG1 Luc conf: HTS assay for small molecules that inhibit ELG1-dependent DNA repair in human embryonic kidney (HEK293T) cells expressing luciferase-tagged ELG1: Hit Confirmation; HEK293T ELG1-luciferase levels, luminescence; cells co-treated with 5-fluorouridine; AID 624248, 2012; shares compounds with ELG1 repair inh; Potency, µM (doses to about 46.1 µM), without a hit: top-dose activity change, negative = inhibition, actives largely listed as inhibitors; 68% of 670 active; also: % is scaled to controls: 0 for no effect and ±100 for the full control effect; nearly all actives have a fitted effect of over 55% in size
ELG1-Luc MMS: confirmation of human ELG1 repair inhibitors, MMS stimulated. AID 624249. HEK293T luciferase-tagged ELG1 level, MMS stimulated. 53% of 670 active. shares compounds with ELG1 repair inh. Potency, µM (doses to about 46.1 µM), inactives show at the highest dose activity change, negative = inhibition, actives largely listed as inhibitors; also: % is scaled to controls: 0 for no effect and ±100 for the full control effect; nearly all actives have a fitted effect of over 60% in size
ELG1 5-FU: qHTS screen for small molecules that inhibit ELG1-dependent DNA repair: Hit Confirmation with 5FU Viability | shares compounds with ELG1 repair inh | cell viability with 5-FU, ELG1-dependent repair | Potency, µM (titrated, usually from 46.1 µM), for the others: at the top dose activity change, negative = viability loss, usual class: cytotoxic | 670 tested, under 10 active | AID 624250, 2012;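 also: ELG1-luc HEK293T cells cotreated with 5-fluorouridine at 10 µM final; viability measured 16 h after compound addition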
ELG1 MMS cell: qHTS screen for small molecules that inhibit ELG1-dependent DNA repair: Hit Confirmation with MMS Viability; 33% of 670 active; AID 624251, 2012; Cell viability with MMS, ELG1-dependent DNA repair; Potency, µM (top dose mostly 46.1 µM), for the others: at the top dose activity change, negative = viability loss, usual class: cytotoxic; shares compounds with ELG1 repair inh;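 also: ELG1-luc HEK293T cells co-treated with 10 µM MMS; viability read 16 h after compound addition; % is scaled to controls: 0 for no effect and ±100 for the full control effect; nearly all actives have a fitted effect of over 60% in size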
Cell viab unstim: qHTS screen for small molecules that inhibit ELG1-dependent DNA repair: Hit Confirmation with Unstimulated Viability Assay; cell viability counter-screen, unstimulated, luminescence; 8% of 900 active; Potency, µM (top dose mostly 45.9 µM), without a hit: top-dose activity change, negative = loss of viability, actives largely listed as cytotoxic; AID 624252, 2012; shares compounds with ELG1 repair inh;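 also: compound exposure lasted 16 hours before reading; % is scaled to controls: 0 for no effect and ±100 for the full control effect; nearly all actives have a fitted effect of over 55% in size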
FLuc enzyme: qHTS screen for small molecules that inhibit ELG1-dependent DNA repair: Hit Confirmation in Biochemical Luciferin Assay | shares compounds with ELG1 repair inh | purified firefly luciferase, luminescence counter-screen | Potency, µM (series often up to 57.5 µM), for the others: at the top dose activity, negative = inhibition, usual class: inhibitors | 10% of 350 active | AID 624253, 2012; also: % is scaled to controls: 0 for no effect and ±100 for the full control effect
The depositor's hits bear a star; ? = inconclusive; · = not tested or not shown; [ ] = dose if it differs, or a comment. The list is not random: actives were taken first. Their share in the collection is about 9.4%. Calls follow the shape of the dose curve; as a rule, active = well fitted curve in the direction sought with a large enough effect; inconclusive = small, poorly fitted or top-dose-only effect, or another doubt; inactive = no such curve, though single readings can be large; an effect the other way counts as inactive or inconclusive. Potency is read from the fitted curve at half-maximal effect.

SMILES	SMN2 splice enh	NPC1 prom act	ELG1 genotoxic	Rab9 promoter act	FLuc counter	ELG1 repair inh	ELG1 Luc conf	ELG1-Luc MMS	ELG1 5-FU	ELG1 MMS cell	Cell viab unstim	others
COc1cc(C(=O)NCc2ccncc2)cc(OC)c1OC	·	-1%	4%	-1%	1%	?	·	·	·	·	·
COc1ccc(-n2nc(C(=O)NCC(=O)Nc3cc(OC)c(OC)c(OC)c3)c3ccccc3c2=O)cc1	·	2%	-20%	0%	-1%	3.3µM*	3.2µM*	13µM*	15%	-18%	?	ELG1 FLuc counter=70%;FLuc enzyme=5%
C[C@H]1CN([C@@H](C)CO)C(=O)c2cccc(NC(=O)Nc3ccc(C(F)(F)F)cc3)c2O[C@@H]1CN(C)Cc1ccc(Cl)c(Cl)c1	·	·	-11%	·	·	4.6µM*	14µM*	14µM*	?	25µM*	13µM*
CCOc1ccccc1/C=C/c1onc(C)c1S(=O)(=O)N1CCC(C(=O)N2CCCCCC2)CC1	·	0%	-9%	-12%	2%	2.9µM*	4µM*	?	?	-6%	-16%
O=C(Nc1ccc(F)cc1)c1ccc2c(=O)n(CC3CCCO3)c(=S)[nH]c2c1 (centres undefined)	·	-4%	-18%	-1%	2%	4.1µM*	5.6µM*	22µM*	?	?	-20%
Cc1ccccc1NC(=O)c1ccc(N(Cc2ccccc2)S(C)(=O)=O)cc1	-12%	·	·	·	-1%	·	·	·	·	·	·
Cc1cccc(CS(=O)(=O)CC2Nc3ccc(C(=O)NCc4ccccc4Cl)cc3NC2=O)c1 (centres undefined)	·	·	·	·	-16%	·	·	·	·	·	·
Clc1ccc(Cl)c(-c2nc(-c3ccncc3)no2)c1	·	24%	8%	?	?	?	·	·	·	·	·
O=c1c2ccccc2oc2c1ccc1ccccc12	·	·	?	·	·	?	·	·	·	·	-1%
Cc1cc(=O)oc2cc(NC(=O)c3ccc(OC(F)F)cc3)ccc12	·	?	4.5µM*	?	-14%	?	·	·	·	·	-2%
Cc1ccc(C)c(OCCn2cc(C(=O)c3cccs3)c3ccccc32)c1	-13%	·	·	·	-2%	·	·	·	·	·	·
Cn1c(=O)c2[nH]c(CSCc3ccccc3)nc2n(C)c1=O	-11%[9.22 µM]	·	·	·	·	·	·	·	·	·	·
CC1Cc2cc(S(=O)(=O)NCc3ccccc3Cl)ccc2N1C(=O)C1CCC1 (centres undefined)	·	·	·	·	-17%	·	·	·	·	·	·
CCOC(=O)Cn1nc(C)c(NC(=O)COc2ccc(Cl)cc2C)c1C	-52%	·	·	·	-9%	·	·	·	·	·	·
O=S(=O)(c1ccc(-c2cc(C(F)(F)F)on2)s1)N1CCN(c2ccc(F)cc2)CC1	·	·	·	·	-5%	·	·	·	·	·	·
Cc1cc(C(=O)CSc2nc(N)cc(=O)[nH]2)c(C)n1-c1ccc(OC(F)F)cc1	-76%	-38%	0%	-35%	1%	?	-6%	1.6µM*	-16%	1.6µM*	?
COc1ccc(Cn2c(O)c(C=Nc3ccccc3C(=O)O)c3ccccc3c2=O)cc1	·	0%	-8%	-6%	-8%	4.1µM*	3.5µM*	2.5µM*	-14%	2.8µM*	?
Cc1nc(N2CCN(S(=O)(=O)c3ccc(F)cc3)CC2)c2c(C)c(C)sc2n1	4%	-1%	-4%	-7%	0%	1%	-10%	10%	9%	-1%	-1%	ELG1 FLuc counter=25%;FLuc enzyme=2%
Cc1nc(N2CCCC2)c2c(C(=O)N3CCN(c4cccc(C)c4C)CC3)c(C)oc2n1	·	·	·	·	2%	·	·	·	·	·	·
COc1ccc(NC(=O)C2CCN(C3=NS(=O)(=O)C(c4ccc(C)c(C)c4)=C3C)CC2)c(OC)c1	·	·	·	·	-10%	·	·	·	·	·	·
C[C@H](CO)N1C[C@H](C)[C@@H](CN(C)C(=O)Nc2ccc(C(F)(F)F)cc2)Oc2c(NC(=O)Nc3ccccc3)cccc2C1=O	·	·	-7%	·	·	0.52µM*	6.3µM*	-13%	?	-7%	?	ELG1 FLuc counter=-11%;FLuc enzyme=?
CC(C)(C)OC(=O)NCc1ccc(NC(=O)c2nc[nH]c2C(=O)NCCCCCCNC(=O)c2[nH]cnc2C(=O)Nc2ccc(CNC(=O)OC(C)(C)C)cc2)cc1	·	·	-4%	·	·	2.3µM*	1.1µM*	25µM*	?	?	?

Screens as filed in PubChem.
